# This excerpt belongs to a sample that is enriched for hits.
# ST2 IL33 inh: IL1RL1 inhibition. inhibition, % for hits at 17 µM. AID 1259354. hit rate 2.3% among 78,000. AlphaLISA ST2-Fc/biotin-IL-33 interaction, 1 h; in the data active = inhibition above about 30%
# Target sequence (Q01638 whole entry, looked up): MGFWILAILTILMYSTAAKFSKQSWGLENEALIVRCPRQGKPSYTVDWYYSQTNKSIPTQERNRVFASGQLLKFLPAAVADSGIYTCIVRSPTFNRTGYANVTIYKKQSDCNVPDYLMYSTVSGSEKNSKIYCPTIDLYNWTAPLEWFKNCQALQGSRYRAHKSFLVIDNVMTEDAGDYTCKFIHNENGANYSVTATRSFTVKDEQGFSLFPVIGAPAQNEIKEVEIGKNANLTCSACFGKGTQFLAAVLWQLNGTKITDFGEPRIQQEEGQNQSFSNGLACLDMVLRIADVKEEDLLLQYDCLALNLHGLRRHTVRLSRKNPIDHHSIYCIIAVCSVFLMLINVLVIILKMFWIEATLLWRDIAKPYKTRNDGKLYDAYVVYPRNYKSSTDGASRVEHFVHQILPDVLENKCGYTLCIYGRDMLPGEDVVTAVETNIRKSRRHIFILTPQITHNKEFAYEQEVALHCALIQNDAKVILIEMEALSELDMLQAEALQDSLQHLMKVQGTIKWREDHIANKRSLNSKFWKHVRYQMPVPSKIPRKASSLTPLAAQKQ
# Numbers stand for hits; – = inactive; ! = not confirmed by another sample.
SMILES,ST2 IL33 inh
O=C1N(Cc2cccnc2)C(=O)C2(CCN(Cc3ccccc3Cl)CC2)N1CCc1ccccc1,–
COC(=O)c1nc2n(n1)C(c1ccc(C(C)C)cc1)C1=C(CCCC1=O)N2 (centres undefined),–
COc1cc(C=Nc2c(C)n(C)n(-c3ccccc3)c2=O)cc([N+](=O)[O-])c1O,–
CCN(c1ccccc1)S(=O)(=O)c1ccc(OC)c(OC)c1,–
CCn1c(CC2CCN(C(=O)c3ccccc3NC(C)C)CC2)n[nH]c1=O,–
CN(C)c1ccc(C(=O)NC[C@H]2O[C@@H](CO)[C@@H](O)[C@H]2N2CCN(c3ccc(F)cc3)CC2)cc1,–
CCOc1cc(/C=C2/SC(=O)NC2=O)ccc1OCc1ccccc1,–
Cc1ccc(C(=O)Nc2ccc(N3CCCC3)cc2)cc1Cl,53%
OC(c1cccs1)C1CCN(Cc2cnn3cccnc23)CC1 (centres undefined),–
COCCCn1ccnc1-c1ccc(OC)c(C)c1C,–
Cc1ccc(S(=O)(=O)Nc2cccc(C(=O)NN)c2)cc1,–
CCCCn1c(CCCNC(C)=O)nc2ccccc21,–
Cc1c(NC(=O)C2CC2)cccc1[N+](=O)[O-],–
Clc1ccc(-c2cn3ccccc3n2)cc1,–
CN1CC2(CCCN(c3ncccc3C(N)=O)CC2)OC1=O (centres undefined),–
COC(=O)c1c[nH]n2c(=O)c(Cc3ccccc3C)c(C)nc12,53%
CCN(CC)c1ccc(C2Oc3nc(SC)nnc3-c3ccccc3N2C(C)=O)c(OC)c1 (centres undefined),36.0%
CC1=CC(C)C2C(=O)N(Cc3ccco3)C(=O)C2C1 (centres undefined),–
Cc1cccc(C)c1NS(=O)(=O)c1cccc2nsnc12,–
Cc1ccc(C(=O)Nc2ccccc2C)cc1,–
CC(C)c1ccc(C2C(C#N)=C(N)OC3=C2C(=O)CC(C)(C)C3)cc1 (centres undefined),–
COc1ccc(/C=C2\C(=O)N(c3cccc(Cl)c3)N=C2C)cc1Br,–
CCOc1ccc(N2C(=O)C(=O)C(=C(O)c3ccccc3)C2(O)C(=O)OC)cc1 (centres undefined),–
COc1ccc(C(=O)Nc2nc(-c3cc4ccccc4oc3=O)cs2)cc1OC,38%
CC(=Nc1ccc(O)cc1)c1c(O)n(C)c(=O)[nH]c1=O,–
SMILES,ST2 IL33 inh
C=CCn1c(O)c(C2=c3cc(Br)ccc3=NC2=O)c2ccccc21,37.0%
COc1ccc(C2=CC(=O)Nc3ccccc3S2)cc1,–
CCOc1nc2c(c(=O)n(C)c(=O)n2C)n1Cc1ccccc1Cl,30%
CC(=O)Oc1ccc2nc(COc3ccc(C4CCCCC4)cc3)oc(=O)c2c1,–
COc1ccc(-c2cc(N3CCN(S(=O)(=O)c4ccc(F)cc4)CC3)ncn2)cc1,–
O=C(CCn1c(=O)c2sccc2n(Cc2ccc(F)cc2)c1=O)NCc1ccccc1,–
O=C1CC(NCc2ccc3c(c2)OCO3)C(=O)N1c1ccccc1 (centres undefined),–
O=C(NCCSc1c[nH]c2ccccc12)c1ccccc1Br,–
CCOc1ccccc1N1CCN(Cc2ccc([N+](=O)[O-])cc2)CC1,–
Cc1noc(C)c1-c1nc(CC(C)C)nn1-c1ccc2c(c1)OCO2,–
O=C1CC(NCc2ccccc2Cn2cccn2)CN1Cc1ccc(F)cc1 (centres undefined),–
CN1CC2(CCCN(Cc3nnc(-c4cccc(F)c4)o3)C2)OC1=O (centres undefined),–
CC1(C(=O)Nc2ccc3c(c2)OC2(CCCCC2)O3)CC1(Cl)Cl (centres undefined),–
Cc1ccc(Cn2nc(C)c(NC(=O)c3cc(C)on3)c2C)cc1,–
Cc1onc(-c2ccccc2)c1C(=O)Nc1cccc(NC(=O)c2c(-c3ccccc3)noc2C)n1,–
CCOC(=O)N1CCC(N2CCOC(Cc3ccccc3)C2)CC1 (centres undefined),–
CCC(CC)C(=O)Nc1ccc(Nc2nc(C)cc(Nc3ccccc3)n2)cc1,–
O=C1NC(=Nc2ccccc2)SC1Cc1cccc([N+](=O)[O-])c1 (centres undefined),–
COc1cc(NC(=O)C2c3ccccc3C(=O)N3CCc4ccccc4C23)cc(OC)c1OC (centres undefined),–
CC1=NN(c2ccc(Cl)c(C(=O)O)c2)C(=O)/C1=C\c1ccc(Cl)cc1,48.0%
COc1cc2c(C(=O)Nc3ccc4c(c3)OCO4)cn(C)c(=O)c2cc1OC,–
CCc1ccccc1NS(=O)(=O)c1ccc(OC)cc1,–
COc1cc(/C=C2\C(=O)N(c3cccc(C(=O)O)c3)N=C2C)cc([N+](=O)[O-])c1O,–
NC(=O)c1cccn1Cc1cccc(Cl)c1,–
Cc1cccc(C2=N/C(=C\c3ccccc3)C(=O)O2)c1,46.0%
SMILES,ST2 IL33 inh
CCOc1ccccc1NC(=O)c1c(-c2ccccc2Cl)noc1C,–
O=C(O)CCC(C(=O)O)N1C(=O)c2ccccc2C1=O (centres undefined),–
CCCCOc1ccc(/C=c2\sc3nc(-c4cccs4)nn3c2=O)cc1OC,–
Cc1ncnc(N2CCC(N3CCCC(C(=O)N4CCCC4)C3)CC2)c1C (centres undefined),–
Cc1ccc(C2C(C#N)=C(N)OC3=C2C(=O)CCC3)o1 (centres undefined),–
CCCCNC(=O)Cn1c(C)nc2sc(C(=O)OCC)c(C)c2c1=O,–
O=c1[nH]c2ccc(S(=O)(=O)Nc3ccc(F)c(F)c3)cc2[nH]c1=O,–
O=C(Nc1ccc(N2CCCC2)cc1)c1cc(Br)ccc1Cl,34.0%
C=CCN1C(=O)NC(=O)/C(=C/c2cccc(OCc3ccccc3Cl)c2)C1=O,–
O=C1C[C@@H]2CCN(Cc3ccccc3)C[C@@H]2CCN1C1CCCCC1,76%
N#Cc1ccc(/C=C2\NC(=O)N(Cc3ccc(Cl)cc3)C2=O)cc1,30%
CC1=C[C@@H](CNC(=O)c2ccccc2)[C@H](C(C)C)C[C@H]1CC(=O)N(C)Cc1cccnc1,–
CCCCN(CCCC)S(=O)(=O)c1ccc(C(=O)Nc2nnc(-c3ccc(F)cc3)o2)cc1,–
COc1ccc(C=Nc2ccc3[nH]c(=O)[nH]c3c2)cc1OC,–
c1ccc(CNc2nc(-c3ccccn3)cs2)cc1,36.0%
CC(=O)n1cc(/C=C2\N=C(c3ccc(Cl)cc3)OC2=O)c2cc(Br)ccc21,–
COC(=O)[C@@H]1C[C@@H](NC(=O)C(c2ccccc2)c2ccccc2)CN1Cc1ccc(O)cc1,–
Cc1cccc2oc(-c3cccc(N=Cc4cccc([N+](=O)[O-])c4O)c3)nc12,–
Cc1n[nH]c(C)c1S(=O)(=O)N1CCC(C(=O)NCc2ccco2)CC1,–
Cc1ccc(C(=O)N2CCc3c(c(C(=O)N4CCNC(=O)C4)nn3CCCc3ccccc3)C2)s1,30%
CCOc1ccc(-c2nc(C(N)=O)c3c(n2)n(-c2ccc(C)c(C)c2)c(=O)n3CC)cc1,–
O=S(=O)(Nc1ccccc1I)c1ccc(F)cc1,–
COc1ccc(/C(N)=N\OC(=O)c2ccc3c(c2)OCO3)cc1OC,–
Cc1cc(C)n2ncc(CN(C)C(C)c3ccccn3)c2n1 (centres undefined),–
COc1ccc(Cl)cc1N1C(=O)c2c(C)nc3ccccc3c2C1=O,31.0%
Cc1c(N=Cc2ccccc2O)c(=O)n(-c2ccccc2)n1C,–
COc1ccc(C=O)cc1OCc1cccc(F)c1,–

# Assay outcomes from PubChem.
